The full ranking holds about 33,000 sequences; the median of “e-score” is about -0.05, and the highest 2% start at about 0.38. Shown is part of a subset that was picked to be rich in the highest values.

In this test the target is T1, SIX1-Q177R homeodomain (human, UniProt Q15475 108-198, Q177R).
T1 sequence: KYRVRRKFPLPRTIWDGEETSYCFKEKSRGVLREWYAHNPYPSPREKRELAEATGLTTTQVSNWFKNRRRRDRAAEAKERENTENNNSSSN
The test can be described thus: universal protein binding microarray; Universal all-10-mer PBM (8x60K, AMADID 030236), 300 nM GST-tagged protein, Alexa Fluor 488 anti-GST; buffer, salt, pH and temperature not stated (as in Berger); high values mean tight binding. As to conditions: protein: ivt; tags: N-terminal GST; dsDNA, one strand shown. Summed up: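 Duplicate protein binding microarrays (universal 'all 10-mer', 8×60K format) were incubated with GST-tagged homeodomains at 300 nM final concentration. Binding was quantified as 8-mer E-scores with the Universal PBM Analysis Suite.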
As for AGTGGTAG, the binding signal was determined as 0.157 ± 0.00503 E-score.

With GAGGGGAC, the binding signal was found to be 0.2 ± 0.0143 E-score.

For CCACTGGA, the binding signal stood at 0.206 ± 0.0185 E-score.

Regarding AGGTGTTC, the binding signal came out at 0.457 ± 0.00831 E-score.

For the sequence ACACGGAG, the binding signal came out at 0.369 ± 0.00835 E-score.

Regarding GTATCTGA, the binding signal worked out at 0.236 ± 0.00609 E-score.

With GACGGTGC, the binding signal came to 0.175 ± 0.00182 E-score.

In the case of CGTAGCAC, the binding signal came out at 0.17194 ± 0.000163 E-score.

Turning to CACTGCCG, the binding signal was determined as 0.26 ± 0.0036 E-score.

Take CCGCAAGG: the binding signal is 0.15 ± 0.00344 E-score.

Turning to ACCCCCGT, the binding signal stood at 0.273 ± 0.0189 E-score.

For the sequence ACACTTAT, the binding signal was 0.349 ± 0.02 E-score.

In the case of CCCTGTCC, the binding signal was found to be 0.152 ± 0.0156 E-score.

For the sequence ACGCCCAA, the binding signal stood at 0.176 ± 0.019 E-score.

With CCCCAATA, the binding signal amounted to 0.153 ± 0.00289 E-score.

ACCTCAAC: the binding signal was determined as 0.27 ± 0.0213 E-score.

Regarding AACGTGTC, the binding signal worked out at 0.3481 ± 0.00176 E-score.

Turning to CACCCGTG, the binding signal was 0.3705 ± 0.00306 E-score.

With ACGCAGTG, the binding signal was found to be 0.212 ± 0.0202 E-score.

For the sequence AAGAGTGT, the binding signal was 0.363 ± 0.0349 E-score.

As for AATAGGTG, the binding signal worked out at 0.207 ± 0.0434 E-score.

For CACCTACA, the binding signal worked out at 0.41 ± 0.00505 E-score.

With CAGGGTAA, the binding signal came to 0.21 ± 0.00942 E-score.

For CGCGCACC, the binding signal worked out at 0.193 ± 0.014 E-score.

For the sequence CACGCTAC, the binding signal is 0.242 ± 0.0124 E-score.

Regarding ACACTAAT, the binding signal came out at 0.333 ± 0.0159 E-score.

For the sequence AGTGTCGA, the binding signal was determined as 0.408 ± 0.0268 E-score.

Consider TGCACCCA, for which the binding signal came to 0.153 ± 0.0378 E-score.

Turning to CGTGTACC, the binding signal came out at 0.4357 ± 0.00135 E-score.

Turning to ATTCGACA, the binding signal came to 0.163 ± 0.00531 E-score.

For the sequence CTGTGACA, the binding signal is 0.21 ± 0.00229 E-score.

As to GGGTATAA, the binding signal worked out at 0.152 ± 0.0231 E-score.

In the case of CGACTCCC, the binding signal is 0.263 ± 0.056 E-score.

With CGGAACAC, the binding signal turned out to be 0.411 ± 0.0112 E-score.

For the sequence ACCATCCA, the binding signal is 0.215 ± 0.0116 E-score.

With CACTTAGG, the binding signal is 0.229 ± 0.00363 E-score.

Regarding ACGGGGGA, the binding signal was found to be 0.208 ± 0.00871 E-score.

GACTCCTA: the binding signal came to 0.2147 ± 0.000728 E-score.

On to GTCGAAAC, for which the binding signal was determined as 0.182 ± 0.0154 E-score.

In the case of CGTGACCC, the binding signal was determined as 0.211 ± 0.0247 E-score.

With AACTGTGT, the binding signal stood at 0.159 ± 0.066 E-score.

Take GTGTTGAA: the binding signal was 0.396 ± 0.00711 E-score.

Turning to ACGCCGGG, the binding signal was determined as 0.16 ± 0.00711 E-score.

On to CGGGTGTC, for which the binding signal is 0.487 ± 0.00672 E-score.

Turning to CGGAACCC, the binding signal turned out to be 0.234 ± 0.0277 E-score.

For the sequence CGGGGATA, the binding signal was 0.202 ± 0.00822 E-score.

As to ATAGTACA, the binding signal is 0.312 ± 0.0122 E-score.

As for CACGTTAC, the binding signal worked out at 0.179 ± 0.0457 E-score.

Turning to CACTAATC, the binding signal was determined as 0.172 ± 0.0411 E-score.

In the case of GCGACCCC, the binding signal came to 0.212 ± 0.0261 E-score.

In the case of GAGTGTAA, the binding signal was determined as 0.42 ± 0.0292 E-score.

In the case of ACGGTGCA, the binding signal was determined as 0.2931 ± 0.00041 E-score.

With GTGGATCA, the binding signal stood at 0.161 ± 0.0203 E-score.

As for CCCCGCTA, the binding signal came out at 0.199 ± 0.0313 E-score.

With ACACCTAT, the binding signal worked out at 0.448 ± 0.00643 E-score.

For the sequence CAGCGTTA, the binding signal is 0.187 ± 0.0162 E-score.

Regarding CATGGACA, the binding signal stood at 0.216 ± 0.0185 E-score.

For CTACCCCC, the binding signal was 0.268 ± 0.0213 E-score.

For the sequence CTCCCCAA, the binding signal worked out at 0.28 ± 0.0223 E-score.

With AATACACG, the binding signal was 0.379 ± 0.0262 E-score.

As to ACACCACA, the binding signal came out at 0.485 ± 0.000106 E-score.

Regarding AACGACAC, the binding signal amounted to 0.4466 ± 0.00332 E-score.

Consider CACGGTCA, for which the binding signal stood at 0.2431 ± 0.00219 E-score.

For the sequence CCCAAAAC, the binding signal is 0.193 ± 0.0284 E-score.

With GAGATACC, the binding signal worked out at 0.225 ± 0.0222 E-score.

In the case of CACTAGCG, the binding signal came to 0.188 ± 0.0248 E-score.

Take ACGGTCTC: the binding signal is 0.153 ± 0.00373 E-score.

For the sequence ACAACACT, the binding signal came to 0.35 ± 0.00607 E-score.

For ACCCCTCA, the binding signal was 0.289 ± 0.021 E-score.

Regarding CTCCCCTA, the binding signal is 0.159 ± 0.0508 E-score.

As to CACCGGGA, the binding signal was determined as 0.176 ± 0.00643 E-score.

For the sequence ACACCGCT, the binding signal was found to be 0.4659 ± 0.00251 E-score.

With CCCTCACG, the binding signal turned out to be 0.165 ± 0.0328 E-score.

For AGGCGGGG, the binding signal is 0.159 ± 0.0183 E-score.

Turning to GACACGGA, the binding signal is 0.418 ± 0.0309 E-score.

Take AAACAACA: the binding signal is 0.166 ± 0.016 E-score.

CCACACCC: the binding signal was 0.393 ± 0.0374 E-score.

Turning to AATAGACA, the binding signal came to 0.187 ± 0.00716 E-score.

As for GAGGTACA, the binding signal amounted to 0.252 ± 0.0061 E-score.

With ACACGGAT, the binding signal turned out to be 0.392 ± 0.0346 E-score.

As to CTGAACAC, the binding signal came out at 0.4224 ± 0.00137 E-score.

For the sequence CCCCCCTA, the binding signal was determined as 0.232 ± 0.01 E-score.

Turning to ACACACGA, the binding signal was found to be 0.251 ± 0.0465 E-score.

(Values after paper PMC10668032, “Altered binding affinity of SIX1-Q177R correlates with enhanced WNT5A and WNT pathway effector expression in Wilms tumor”.)
